# From PubChem BioAssay AID504329 (Southern Research Specialized Biocontainment Screening …, 2011)
# Values joined by “and” are separate entries in the source; they are usually repeats but may differ in a detail not shown here. Identical values can stand only once. The campaign covered roughly 340,000 compounds. About 1,000 (0.29%) were called active. Cut-off read from the data, not from the text of the source: inconclusive = inhibition above about 27% without an active follow-up result; inactive = below that. These entries were drawn from the full list. Entries with a potency or affinity are not part of this list.
# Test: H1N1 influenza NS1A inhibitors, functional cell based assay (AID 504329)
# Details: percent inhibition, at 12.5 µM, active compounds read high
row,Structure (SMILES),inhibition
1,CC1(C)Cc2cccc(Oc3ccc(S(=O)(=O)N4CCCC4)cn3)c2O1,6.74% (inactive)
2,CC(C)(CNC(=O)C1CCCN1C(=O)c1cccs1)N1CCOCC1 (configuration not stated),-1% (inactive)
3,O=C(c1cc(-c2ccc(Cl)cc2)n[nH]1)N1CCc2ccccc2C1,-1.28% (inactive)
4,COc1ccccc1C(=O)NC(=O)COC(=O)c1cnc(C)cn1,1.58% (inactive)
5,CCc1cccc(CC)c1NC(=S)NCCc1ccc(O)c(O)c1,9.59% (inactive)
6,CCN1/C(=C/c2ccc3cc(C)ccc3[n+]2CC)Sc2ccccc21,21% (inactive)
7,CCN1/C(=C/c2ccc3cc(C)ccc3[n+]2CC)Sc2ccc3sccc3c21,-14% (inactive)
8,CCN1/C(=C/c2ccc3cc(C)ccc3[n+]2CC)Sc2cc(C)c(C)cc21,28.7% (inactive)
9,CCN1/C(=C/c2ccc3ccccc3[n+]2CCCS(=O)(=O)[O-])C=Cc2cc(C)ccc21,19.6% (inactive)
10,CCN1/C(=C\c2ccc3cc(C)ccc3[n+]2CC)Sc2cc(C)c(C)cc21,25.6% (inactive)
11,CCN1C(=C(C#N)C#N)C=Cc2ccccc21,-6.42% (inactive)
12,CC(=O)N(C)C(c1ccc(N(C)C)cc1)c1nnnn1-c1c(C)cccc1C (configuration not stated),3.51% (inactive)
13,CCCC(=O)Nc1nnc(S(=O)(=O)N(CC(C)C)c2ccccc2)s1,-2.29% (inactive)
14,CCN(CC)C(=O)[C@H]1C[C@H](CC(=O)NCCc2ccccn2)C(=O)N2CCc3c([nH]c4ccc(Cl)cc34)[C@]12C,15.9% (inactive)
15,O=C(CCC1CCCN(c2ncccn2)C1)NCc1ccccc1F (configuration not stated),-9.11% (inactive)
16,O=C1OCc2cc(NC(=O)C34CC5CC(CC(C5)C3)C4)ccc21,1.32% (inactive)
17,O=C(O)c1cccc2c1-c1ccc(Cl)cc1C2=O,-19.9% (inactive)
18,Nc1ccc2c(c1)C(=O)c1ccc(Cl)cc1-2,-15.2% (inactive)
19,C[C@@H]1Cc2c(O)c(O)cc(O)c2C(=O)O1,3.88% (inactive)
20,CC1CC(=O)c2c(cc3c(-c4c(O)cc(O)c5c(O)c6c(cc45)OC(C)CC6=O)c(O)cc(O)c3c2O)O1 (configuration not stated),24.8% (inactive)
21,O=C(CSc1nnc(-c2ccco2)n1CC1CCCO1)NC1CCCC1 (configuration not stated),20.3% (inactive)
22,CCOc1ccc2[nH]c3ncccc3c(=O)c2c1,3.05% (inactive)
23,CCOc1ccc(N=Nc2ccc(O)c3ncccc23)cc1,4% (inactive)
24,O=C(Nc1ccc([N+](=O)[O-])cc1Cl)c1cc(Cl)ccc1O,8.63% (inactive)
25,O=C(Nc1cccc(O)c1)c1ccc([N+](=O)[O-])cc1Cl,-2.66% (inactive)

row,Structure (SMILES),inhibition
1,Cc1cccc(NS(=O)(=O)c2csc(C(N)=O)c2)c1,14.1% (inactive)
2,Cc1cccc(OCCCC(=O)NNC(=O)c2ccc(F)cc2)c1,-5.91% (inactive)
3,COc1cc(N=Nc2ccc(C(=O)N(C)C)cc2)c(C)cc1N,11.5% (inactive)
4,COc1ccc(N=Nc2ccc(N)nc2N)cc1,20.4% (inactive)
5,Cn1c(Cn2c(=O)sc3ccccc32)nnc1SCC(=O)NCCc1ccccc1,1.01% (inactive)
6,CN(C)c1ccc(N=Nc2ccccc2C(=O)OCC(=O)N(C)C2CCCCC2)cc1,10.8% (inactive)
7,CN(C)c1ccc(N=Nc2ccccc2C(=O)OCC(=O)N2CCCCCC2)cc1,28.4% (inactive)
8,CN(C)c1ccc(N=Nc2ccccc2C(=O)OCC(=O)NCC2CCCCC2)cc1,8.64% (inactive)
9,CN(C)c1ccc(N=Nc2ccccc2C(=O)OCC(=O)N2CCCC2)cc1,22.2% (inactive)
10,CN(C)c1ccc(N=Nc2ccccc2C(=O)OCC(=O)Nc2ccccc2C(F)(F)F)cc1,28.2% (inactive)
11,CC(=O)c1ccc(NC(=O)COC(=O)c2ccccc2N=Nc2ccc(N(C)C)cc2)cc1,17.2% (inactive)
12,COC(=O)c1cc(C(=O)OCC(=O)NC2CCS(=O)(=O)C2)cc([N+](=O)[O-])c1 (configuration not stated),6.69% (inactive)
13,O=C(CCC1CCCN(C(=O)c2ccoc2)C1)NCc1ccccc1F (configuration not stated),-1.5% (inactive)
14,COc1ccccc1NC(=O)Nc1nc(CC(=O)Nc2ccc(OC)c(OC)c2)cs1,-0.35% (inactive)
15,COc1ccccc1NC(=O)Nc1nc(CC(=O)Nc2ccc(F)cc2)cs1,-9.19% (inactive)
16,O=C(Cn1nnc(-c2ccccc2F)n1)Nc1ccc2c(c1)OCCO2,-0.7% (inactive)
17,C[C@H](NC(=O)c1nc[nH]c1C(=O)N1CCc2ccccc2C1)c1ccccc1,-11.5% (inactive)
18,O=C(COc1ccc(Cl)cc1)N/N=C/c1cccc2cccnc12,2.4% (inactive)
19,CCOc1ccccc1C=NNC(=O)c1cccc2ccccc12,-22.3% (inactive)
20,CCOc1ccc(C(=O)Nc2cccc3cccnc23)cc1,-4.15% (inactive)
21,COc1ccc(C(=O)N/N=C/c2ccc3cccc(O)c3n2)cc1,-2.2% (inactive)
22,O=C(N/N=C/c1cccc2cccnc12)c1ccccc1O,0.6% (inactive)
23,COc1ccc(C(=O)N/N=C/c2cccnc2)cc1,-5.94% (inactive)
24,CCN(CC)CCNC(=O)/C(=C/c1cn(C)c2ccccc12)NC(=O)c1ccc(OC)c(OC)c1,-22.9% (inactive)
25,COC(=O)Cc1[nH]nc2c1C(c1cccc(OC)c1OC)C(C#N)=C(N)O2 (configuration not stated),-3.61% (inactive)

row,Structure (SMILES),inhibition
1,CN(c1ccccc1)S(=O)(=O)CS(=O)(=O)N(C)c1ccccc1,-0.79% (inactive)
2,COc1ccccc1CNC(=O)CCCn1nc(C)n2ccnc2c1=O,-0.77% (inactive)
3,CCCOc1ccc(N2CC(C(=O)Nc3ccc(N4CCOCC4)cc3)CC2=O)cc1 (configuration not stated),-0.783% (inactive)
4,CCCC(C)C(=O)Nc1cccc(NC(C)=O)c1 (configuration not stated),-2.06% (inactive)
5,COc1ccccc1CNC(=O)COC(=O)c1cccc(-n2cnnn2)c1,-6.66% (inactive)
6,Cc1ccc(NC(=O)C2CCCN2C(=O)OCc2ccccc2)c(O)c1 (configuration not stated),0.49% (inactive)
7,COc1cc(/C=C2\SC(N)=NC2=O)cc(Cl)c1O,4.85% (inactive)
8,COc1cc(/C=C2\SC(c3ccc(C)cc3)=NC2=O)cc(OC)c1O,17.9% (inactive)
9,O=C(CCN1C(=O)c2ccccc2C1=O)NCc1ccccc1,5.94% (inactive)
10,CCN(CC)c1ccc(C(=S)NCc2ccccc2)cc1,-0.32% (inactive)
11,CCN(CC)c1ccc(C(=O)O)cc1,15.6% (inactive)
12,CCN(CC)c1ccc(SS(=O)(=O)O)cc1,-7.03% (inactive) and 0.65% (inactive)
13,CCN(CC)c1ccc(/C=C2\C(=O)c3ccc(C(=O)O)cc3C2=O)cc1,20.7% (inactive)
14,CCN(CC)c1ccc(NC(=O)Nc2ccc(C(C)=O)cc2)cc1,7.64% (inactive)
15,CCN(CC)c1ccccc1,-3.57% (inactive)
16,COC(=O)C1=C(C)N(CCCC(=O)O)C(=O)NC1c1ccccc1OS(=O)(=O)c1ccc([N+](=O)[O-])cc1 (configuration not stated),13.1% (inactive)
17,Cc1cc(C)cc(NC(=O)COC(=O)CCc2ccc(S(=O)(=O)N3CCOCC3)cc2)c1,3.45% (inactive)
18,Cc1cccc2cc(C#N)c(SCC(=O)Nc3ccccc3N3CCOCC3)nc12,-15.7% (inactive)
19,Cc1ccc([N+](=O)[O-])cc1S(=O)(=O)Nc1ccc(-c2ccc(N3CCOCC3)nn2)cc1,-3.07% (inactive)
20,COCCCNC(=O)c1ccc2c3c(onc13)-c1ccccc1C2=O,17.2% (inactive)
21,COC(CNC(=O)c1coc2nc3ccccc3nc12)OC,17% (inactive)
22,CCOC(=O)N1CCN(C(=O)c2cn(CC)c3ccc(S(=O)(=O)N4CCC(C)CC4)cc3c2=O)CC1,-9.88% (inactive)
23,C/C(CC(=O)Nc1ccccn1)=N\NC(=O)c1cnccn1,-7.52% (inactive)
24,CCc1ccc(NC(=S)N(Cc2ccccc2)Cc2ccccn2)cc1,11.1% (inactive)
25,CCOc1ccc(C(=O)N/N=C(\c2ccccc2)c2ccccn2)cc1,-0.16% (inactive)

row,Structure (SMILES),inhibition
1,O=C(NN=C(c1ccccc1)c1ccccn1)c1ccccc1,-14.3% (inactive)
2,O=C(CCc1nnc(COc2ccccc2)o1)NCCc1cccs1,-7.18% (inactive)
3,FC(F)(F)c1ccc(Cl)c(-n2c(-c3cc(C4CC4)[nH]n3)n[nH]c2=S)c1,8.02% (inactive)
4,CC(CC(=O)OCC(=O)NC1CCS(=O)(=O)C1)c1ccccc1 (configuration not stated),4% (inactive)
5,CC(=O)N(Cc1cccs1)Cc1cc2ccc(C)c(C)c2nc1Cl,-4.22% (inactive)
6,Cc1cc(C)nc(Nc2nc3ccccc3o2)n1,-16.8% (inactive)
7,Cc1ccc2oc(Nc3nc(C)c(C)c(C)n3)nc2c1,-16.7% (inactive)
8,Cc1nc(Nc2nc3ccccc3o2)nc(C)c1C,5% (inactive)
9,Cc1ccc2oc(Nc3nc(C)cc(C)n3)nc2c1,-7.76% (inactive)
10,CCCSc1nc2cc(C)c(C)cc2n1CC(C)O (configuration not stated),-12.9% (inactive)
11,Cc1ccc(C(=O)Nc2cccc(C(F)(F)F)c2)cc1NC(=O)c1c[nH]c2cc(C(F)(F)F)ccc2c1=O,-5.49% (inactive)
12,CC(C)N(C(=O)CN1C(=O)NC2(CCCCCC2)C1=O)C(C)C,-2.18% (inactive)
13,Cc1cccc(C)c1NC(=O)c1sccc1SCC#N,-4.84% (inactive)
14,CC[n+]1c(-c2ccccc2)c2cc(N)ccc2c2ccc(N)cc21,7.81% (inactive)
15,C[n+]1c2cc(N)ccc2cc2ccc(N)cc21,-0.44% (inactive) and -3.15% (inactive)
16,Cc1ccc2c(c1)c1c3n2CCN(C(=O)CN2CCN(C)CC2)C3CCC1 (configuration not stated),7.29% (inactive)
17,Cc1ccc2c(c1)c1c3n2CCN(C(=O)CCl)C3CCC1 (configuration not stated),1.19% (inactive)
18,COc1ccc(Nc2nc(N)nc(CSC(=S)N3CCN(C)CC3)n2)cc1,-7.34% (inactive)
19,CN(C)c1ccc(N=Nc2ccc(S(N)(=O)=O)cc2)cc1,12.4% (inactive)
20,CN(C)c1ccc(C2Nc3cccc4cccc(c34)N2)cc1,1.96% (inactive)
21,Cc1ccc(N=Nc2ccc(O)cc2)c(Br)c1,10.2% (inactive)
22,CN(C)c1cccc2cccc(N(C)C)c12,11.8% (inactive)
